Experimental data from PubChem BioAssay (Tox21).
Inconclusive results are not listed. The source made the active and inactive calls. Unless noted, calls come from the whole dose curve; as a rule, active = well fitted curve in the direction sought with a large enough effect in the repeat runs; inconclusive = weak or mixed curves; inactive = no such curve, though single readings can be large; an effect the other way counts as inactive or inconclusive.

Tests used:
[1] = qHTS assay to identify small molecule agonists of the vitamin D receptor (VDR) signaling pathway - cell viability counter screen (AID 743224); note: series mostly up to about 63 µM; % is set by controls: 0 for no effect and ±100 for the full control effect; nearly all actives have a fitted effect of over 50% in size
How it was run: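 Cells: VDR-bla, 2,000/well, settled 4 h. Treatment: compounds in DMSO, 16 h, 37C/5% CO2. Readout: CellTiter-Glo luminescence after 30 min RT.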

[2] = qHTS assay to identify small molecule antagonists of the vitamin D receptor (VDR) signaling pathway - cell viability counter screen (AID 743225); note: % is set by controls: 0 for no effect and ±100 for the full control effect; nearly all actives have a fitted effect of over 50% in size
How it was run: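 Cytotoxicity counter screen read by CellTiter-Glo luminescence (30 min, room temperature) in the same wells as the VDR-bla antagonist readout. HEK 293T VDR-UAS-bla cells had 16 h at 37C with compound and 3 nM (final) 1-alpha,25-dihydroxyvitamin D3, then 2 h with FRET substrate.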

[3] = qHTS assay to identify small molecule agonists of the NFkB signaling pathway (AID 1159509; active = well fitted curve in the direction sought with a large enough effect in the signal ratio in the repeat runs, not every such curve was filed as active; the % refers to the signal ratio; note: series mostly up to about 61 µM; % is set by controls: 0 for no effect and ±100 for the full control effect)
How it was run: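 Pathway activation was measured in ME-180 cells stably expressing beta-lactamase under NF-kB response element control. Substrate cleavage was read as the 460/530 nm emission shift after 5 hr compound incubation.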

[4] = qHTS assay to identify small molecule agonists of the NFkB signaling pathway - cell viability counter screen (AID 1159515; calls by dose curve; note: series mostly up to about 61 µM; % is set by controls: 0 for no effect and ±100 for the full control effect; nearly all actives have a fitted effect of over 55% in size)
How it was run: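 Cells are seeded (2,000 NFkB-bla ME-180 per well), rested overnight, and dosed with DMSO-dissolved compounds for 5 hr at 37 C. Viability is then read by CellTiter-Glo luminescence after 30 min at room temperature.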

[5] = qHTS assay to identify small molecule agonists of the endoplasmic reticulum stress response signaling pathway (AID 1159516; active = well fitted activation curve with a large enough effect in the signal ratio in the repeat runs, not every such curve was filed as active; the % refers to the signal ratio; note: % is set by controls: 0 for no effect and ±100 for the full control effect)
How it was run: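 Cells are seeded at 1,500 per well and incubated overnight. Compounds in DMSO are added for 5 hr at 37 C, then beta-lactamase FRET substrate for 2 hr at room temperature, and fluorescence at 460 and 530 nm is measured.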

[6] = qHTS assay to identify small molecule agonists of the endoplasmic reticulum stress response signaling pathway - cell viability counter screen (AID 1159517; calls by dose curve;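 note: HeLa cells carrying an ER stress response element beta-lactamase reporter; series mostly up to about 61 µM; % is set by controls: 0 for no effect and ±100 for the full control effect; nearly all actives have a fitted effect of over 50% in size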)
How it was run: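 ESRE-bla HeLa cells (1,500/well) were plated overnight at 37 C and exposed to compounds for 5 hr. After the 2 hr beta-lactamase substrate read, CellTiter-Glo went into the same wells, and luminescence was read after 30 min at room temperature.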

[7] = qHTS assay to identify small molecule antagonists of the retinoid-related orphan receptor gamma (ROR-gamma) signaling pathway - cell viability counter screen (AID 1159520); note: % is set by controls: 0 for no effect and ±100 for the full control effect; nearly all actives have a fitted effect of over 50% in size
How it was run: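 Cytotoxicity was read from cellular ATP (CellTiter-Glo luminescence) after 16 hr at 37 C with 1 uM doxycycline induction. The inducer was added 2 hr after compound transfer to Tet-on ROR gamma CHO cells.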

[8] = molecular target: Nuclear receptor ROR-gamma (Homo sapiens) (UniProt P51449); experiment: qHTS assay to identify small molecule antagonists of the retinoid-related orphan receptor gamma (ROR-gamma) signaling pathway (AID 1159521)
How it was run: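 Antagonist read-out: drop in luminescence (ONE-Glo) from an RORE-LUC reporter in CHO cells with doxycycline-inducible ROR-gamma; 2 hr compound pretreatment, 1 uM doxycycline, 16 hr incubation at 37 C.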

[9] = qHTS assay to identify small molecule agonists of the AP-1 signaling pathway - cell viability counter screen (AID 1159525; calls by dose curve; note: nearly all actives have a fitted effect of over 55% in size)
How it was run: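 Intracellular ATP by Cell Titer Glo luminescence (30 min, RT) in the same ME-180 AP-1-bla wells after the 5 h compound exposure at 37 °C. Normalised to tetra n-octyl ammonium bromide and DMSO controls.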

[10] = qHTS assay to identify small molecule agonists of the AP-1 signaling pathway (AID 1159526; calls by dose curve; note: % is set by controls: 0 for no effect and ±100 for the full control effect)
[11] = molecular target: Retinoic acid receptor RXR-alpha (Homo sapiens) (UniProt P19793); experiment: qHTS assay to identify small molecule agonists of the RXR signaling pathway (AID 1159527; calls by dose curve; note: % is set by controls: 0 for no effect and ±100 for the full control effect; nearly all actives have a fitted effect of over 35% in size)
Sequence of Retinoic acid receptor RXR-alpha (Homo sapiens) (P19793 whole entry, looked up): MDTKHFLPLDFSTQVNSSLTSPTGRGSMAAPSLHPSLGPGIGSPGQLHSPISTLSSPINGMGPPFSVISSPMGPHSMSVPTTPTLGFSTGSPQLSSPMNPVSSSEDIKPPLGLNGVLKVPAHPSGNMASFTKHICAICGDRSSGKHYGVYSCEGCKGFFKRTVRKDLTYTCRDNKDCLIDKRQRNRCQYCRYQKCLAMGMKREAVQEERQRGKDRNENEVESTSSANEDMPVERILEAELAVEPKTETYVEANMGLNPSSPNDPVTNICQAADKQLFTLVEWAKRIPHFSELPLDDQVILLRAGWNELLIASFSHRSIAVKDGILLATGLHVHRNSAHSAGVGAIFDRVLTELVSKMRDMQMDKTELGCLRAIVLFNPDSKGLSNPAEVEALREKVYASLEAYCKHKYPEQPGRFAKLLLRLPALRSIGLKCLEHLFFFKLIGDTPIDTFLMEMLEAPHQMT
How it was run: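 Agonist-mode beta-lactamase reporter assay: HEK 293T RXR-alpha-UAS-bla cells treated 16 hr at 37 C with compounds, 9-cis retinoic acid as positive control. LiveBLAzer FRET substrate, 405 nm excitation, 460/530 nm emission.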

[12] = qHTS assay to identify small molecule agonists of the RXR signaling pathway - cell viability counter screen (AID 1159529)
How it was run: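 CellTiter-Glo luminescence gave viability in the wells also read for beta-lactamase. Cells (RXR-alpha-UAS-bla HEK 293T, 2% charcoal-stripped FBS medium) had 5 hr plating, then 16 hr compound exposure at 37 C; tetraoctyl ammonium bromide served as positive control.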

[13] = qHTS assay to identify small molecule antagonists of the retinoid acid receptor (RAR) signaling pathway - cell viability counter screen (AID 1159551); note: % is set by controls: 0 for no effect and ±100 for the full control effect; nearly all actives have a fitted effect of over 35% in size
How it was run: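 Cells (C3RL4) are plated, incubated overnight, dosed with compound in DMSO, then given retinol at 1 uM final. After 6 h at 37 C, CellTiter-Glo is added and luminescence read following 30 min at room temperature.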

[14] = qHTS assay to identify small molecule antagonists of the retinoic acid receptor (RAR) signaling pathway (AID 1159552)
How it was run: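 Luminescent RARE reporter read-out in C3RL4 cells: 6 hr co-treatment at 37 C of test compounds with retinol at 1 uM final. Cells plated overnight beforehand; luciferase reagent incubated 30 min at room temperature before reading.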

[15] = qHTS assay to identify small molecule agonists of the retinoic acid receptor (RAR) signaling pathway (AID 1159553); note: % is set by controls: 0 for no effect and ±100 for the full control effect
How it was run: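 Seed C3RL4 reporter cells at 1,000 per well and incubate overnight at 37 C. Add compounds in DMSO, incubate 6 hr. Add luciferase reagent, wait 30 min at room temperature, read luminescence.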

[16] = qHTS assay to identify small molecule antagonists of the estrogen related receptor (ERR) signaling pathway from Tox21 library - cell viability counter screen (AID 1224834); note: % is set by controls: 0 for no effect and ±100 for the full control effect; nearly all actives have a fitted effect of over 30% in size
How it was run: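 ERR cells, 2,000/well; 6 h settle at 37 C/5% CO2; pin-tool compound transfer in DMSO; 17.5 h at 37 C; CellTiter-Fluor, 30 min; fluorescence intensity.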

[17] = molecular target: Luciferin 4-monooxygenase (Photinus pyralis) (UniProt P08659); experiment: qHTS assay to identify small molecule inhibitors of firefly luciferase (AID 1224835); note: series mostly up to about 120 µM; % is set by controls: 0 for no effect and ±100 for the full control effect; nearly all actives have a fitted effect of over 25% in size
Sequence of Luciferin 4-monooxygenase (Photinus pyralis) (P08659 whole entry, looked up): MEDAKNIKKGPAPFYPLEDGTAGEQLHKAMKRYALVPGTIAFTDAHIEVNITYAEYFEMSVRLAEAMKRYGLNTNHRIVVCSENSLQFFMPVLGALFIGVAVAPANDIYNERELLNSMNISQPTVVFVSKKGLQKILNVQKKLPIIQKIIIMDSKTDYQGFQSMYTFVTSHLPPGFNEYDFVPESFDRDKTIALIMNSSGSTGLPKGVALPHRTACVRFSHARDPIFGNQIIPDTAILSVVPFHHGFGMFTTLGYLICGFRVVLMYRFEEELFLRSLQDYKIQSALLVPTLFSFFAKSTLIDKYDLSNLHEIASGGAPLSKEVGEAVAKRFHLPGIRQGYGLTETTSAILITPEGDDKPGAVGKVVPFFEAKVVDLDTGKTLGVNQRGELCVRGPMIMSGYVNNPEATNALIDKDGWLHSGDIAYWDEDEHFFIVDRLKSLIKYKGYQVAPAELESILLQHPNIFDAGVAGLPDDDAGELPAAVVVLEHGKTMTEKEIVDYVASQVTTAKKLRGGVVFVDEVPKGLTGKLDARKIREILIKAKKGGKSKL
How it was run: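 Inhibition of purified Photinus luciferase is measured by luminescence. Substrate levels (D-luciferin, ATP) sit at their KM values. Each compound is tested in a concentration series.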

[18] = qHTS assay to identify small molecule agonists of the constitutive androstane receptor (CAR) signaling pathway - cell viability counter screen (AID 1224836); note: series mostly up to about 92 µM; % is set by controls: 0 for no effect and ±100 for the full control effect; nearly all actives have a fitted effect of over 45% in size
How it was run: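 Cell viability multiplexed with the CAR agonist screen: CellTiter-Fluor fluorescence after 23 hr at 37 C. HepG2-CYP2B6-hCAR cells got compounds at 15 concentrations with PK11195 at 0.75 uM final.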

[19] = qHTS assay to identify small molecule antagonists of the constitutive androstane receptor (CAR) signaling pathway - cell viability counter screen (AID 1224837); note: series mostly up to about 92 µM; % is set by controls: 0 for no effect and ±100 for the full control effect; nearly all actives have a fitted effect of over 45% in size
How it was run: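 Viability was measured with CellTiter-Fluor in a HepG2 line carrying stably transfected hCAR and a CYP2B6-2.2kb construct. Cells were exposed for 23 hr at 37 C to 15 compound concentrations with 50 nM CITCO as agonist.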

[20] = molecular target: Nuclear receptor subfamily 1 group I member 3 (Homo sapiens) (UniProt Q14994); experiment: qHTS assay to identify small molecule antagonists of the constitutive androstane receptor (CAR) signaling pathway (AID 1224838);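 note: HepG2 cells stably expressing hCAR with CYP2B6 luciferase reporter stimulated by CITCO; % is set by controls: 0 for no effect and ±100 for the full control effect; nearly all actives have a fitted effect of over 40% in size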
Sequence of Nuclear receptor subfamily 1 group I member 3 (Homo sapiens) (Q14994 whole entry, looked up): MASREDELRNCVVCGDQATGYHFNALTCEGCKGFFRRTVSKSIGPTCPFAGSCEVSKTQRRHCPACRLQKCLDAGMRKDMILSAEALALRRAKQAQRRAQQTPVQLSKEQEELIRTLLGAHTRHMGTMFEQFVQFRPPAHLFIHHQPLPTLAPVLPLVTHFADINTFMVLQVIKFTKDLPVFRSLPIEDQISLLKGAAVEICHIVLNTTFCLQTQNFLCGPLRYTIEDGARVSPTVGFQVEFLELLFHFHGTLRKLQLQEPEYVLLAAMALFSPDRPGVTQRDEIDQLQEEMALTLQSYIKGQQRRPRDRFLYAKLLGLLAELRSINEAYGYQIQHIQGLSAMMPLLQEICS
How it was run: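 Antagonist mode used CITCO at a final 50 nM to activate CAR in human hepatoma HepG2 cells carrying stable hCAR and a 2.2 kb CYP2B6 promoter-luciferase construct. Compounds were tested at 15 concentrations over 24 h, with luminescence as the end point.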

C/C=C(\C)C(C)=O
inactive: outcome [1] | outcome [2] | outcome [3] | outcome [4] | outcome [5] | outcome [6] | outcome [7] | outcome [8] | outcome [9] | outcome [10] | Potency [11] | outcome [12] | outcome [13] | outcome [14] | Potency [15] | outcome [16] | Potency [17] | outcome [18] | outcome [19] | Potency [20]

[O]=[Mo](=[O])=[O]
inactive: outcome [1] | outcome [2] | outcome [3] | outcome [4] | outcome [5] | outcome [6] | activity, negative = cytotoxicity [7] 11.6% [at 19 µM] | activity change, negative = inhibition [8] 4.36% [at 19 µM] | viability change, negative = cytotoxic [9] -2.83% [at 15.8 µM] | activation [10] -20.6% [at 15.8 µM] | activation [11] 0.58% [at 15.8 µM] | activity change, negative = cytotoxicity [12] -1.21% [at 15.8 µM] | activity change, negative = cytotoxicity [13] 3.04% [at 19 µM] | activity, negative = inhibition [14] 8.42% [at 19 µM] | Potency [15] | viability change, negative = cytotoxic [16] 3.34% [at 19 µM] | activity change, negative = inhibition [17] 0.269% [at 23.6 µM] | viability change, negative = cytotoxic [18] -3.23% [at 19 µM] | activity change, negative = cytotoxicity [19] -0.0508% [at 19 µM] | activity, negative = inhibition [20] -9.59% [at 19 µM]

CC(CO)(CO)CO
inactive: outcome [1] | outcome [2] | outcome [3] | outcome [4] | outcome [5] | outcome [6] | outcome [7] | outcome [8] | outcome [9] | outcome [10] | Potency [11] | outcome [12] | outcome [13] | outcome [14] | Potency [15] | outcome [16] | Potency [17] | outcome [18] | outcome [19] | Potency [20]

O=C(NCN1CCOCC1)c1cnccn1
inactive: outcome [1] | outcome [2] | outcome [3] | outcome [4] | outcome [5] | outcome [6] | outcome [7] | outcome [8] | outcome [9] | outcome [10] | Potency [11] | outcome [12] | outcome [13] | outcome [14] | Potency [15] | outcome [16] | Potency [17] | outcome [18] | outcome [19] | Potency [20]

O=C(O)c1cc2ccccc2nc1C(=O)O
inactive: outcome [2] | outcome [3] | outcome [4] | outcome [5] | outcome [6] | outcome [7] | outcome [8] | outcome [9] | outcome [10] | Potency [11] | outcome [12] | outcome [13] | outcome [14] | Potency [15] | outcome [16] | Potency [17] | outcome [18] | outcome [19] | Potency [20]

C[C@H]1[C@@H](c2ccccc2)NC(=O)N1C
inactive: outcome [1] | outcome [2] | outcome [3] | outcome [4] | outcome [5] | outcome [6] | outcome [7] | outcome [8] | outcome [9] | outcome [10] | Potency [11] | outcome [12] | outcome [13] | outcome [14] | Potency [15] | outcome [16] | Potency [17] | outcome [18] | outcome [19] | Potency [20]

CO[Si](CCCn1c(=O)n(CCC[Si](OC)(OC)OC)c(=O)n(CCC[Si](OC)(OC)OC)c1=O)(OC)OC
inactive: outcome [1] | outcome [2] | outcome [3] | outcome [4] | outcome [5] | outcome [6] | outcome [7] | outcome [8] | outcome [9] | outcome [10] | Potency [11] | outcome [12] | outcome [13] | outcome [14] | Potency [15] | outcome [16] | Potency [17] | outcome [18] | outcome [19] | Potency [20]
